# Experimental data taken from the supplement of paper PMC10646978.
# ± gives the standard deviation.
# Legend:
# Details in all cases: modulator concentration 10 µM
# [1] = test system: RAW-Dual (murine macrophage reporter line); assay: NF-kB reporter (SEAP) activity fold change vs agonist alone; higher = enhanced NF-kB activity
# Procedure, shortened: (§1)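 RAW-Dual murine macrophage reporter cells were plated at 50 000 per well in 384-well plates, pin-transferred compound to 10 μM final, and pre-incubated for 1 hour at 37 °C before a PRR agonist was added and the cells incubated overnight. NF-κB activity was read from supernatant SEAP with QUANTI-Blue at 620 nm absorbance, and IRF activity from Lucia luciferase with QUANTI-Luc by luminescence. Each signal was expressed as fold change by dividing by the mean agonist-only control on the same plate. Two replicate plates were averaged, with errors obtained by propagation.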
# [2] = test system: RAW-Dual (murine macrophage reporter line); assay: IRF reporter (Lucia luciferase) activity fold change vs agonist alone; higher = enhanced IRF activity
# Procedure, shortened: as §1
# [3] = test system: RAW-Dual (murine macrophage reporter line); assay: viability score (confluency relative to resting cells, overnight) (fraction); higher = more viable, active = viable (0.7 or more)
# Procedure, shortened: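 RAW-Dual macrophages in 384-well plates were exposed overnight to compound at 10 μM final. Confluency was imaged with IncuCyte, and two confluency masks were generated with IncuCyte software over all imaged wells. The viability score is confluency expressed relative to resting cells. Compounds were called viable if both masks exceeded 70% of resting cells.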
# [4] = agonist: CpG ODN 1826 0.5 ug/mL
Compound,"NF-kB reporter [1, 4]",NF-kB reporter ([1]; agonist: LPS 0.1 ug/mL),NF-kB reporter ([1]; agonist: MPLA […]),IRF reporter ([2]; agonist: 3'3'-cGAMP 10 ug/mL),IRF reporter ([2]; agonist: LPS 0.1 ug/mL),IRF reporter ([2]; agonist: MPLA […]),viability score [3]
C[C@@H](O[C@H]1OCCN(Cc2n[nH]c(=O)[nH]2)[C@H]1c1ccc(F)cc1)c1cc(C(F)(F)F)cc(C(F)(F)F)c1,0.545 ± 0.086,0.634 ± 0.031,0.806 ± 0.073,0.961 ± 0.045,1.29 ± 0.084,1.04 ± 0.09,1.02 (active)
COc1ccccc1N1CCN(c2ncnc3c2cnn3-c2cc(C)cc(C)c2)CC1,1.2 ± 0.067,1.16 ± 0.1,1.19 ± 0.042,1.01 ± 0.049,1.05 ± 0.098,1.08 ± 0.16,0.997 (active)
CC(=O)Nc1c(-c2ccc3ccccc3c2)nc2ccccn12,1.37 ± 0.33,0.942 ± 0.079,1.07 ± 0.11,0.949 ± 0.032,1.14 ± 0.15,1.16 ± 0.14,0.995 (active)
CCOc1ccccc1NC(=O)Nc1ccc2c(c1)CCC(=O)N2C,1.91 ± 0.14,1.41 ± 0.11,0.99 ± 0.057,0.404 ± 0.025,0.282 ± 0.032,0.389 ± 0.079,0.933 (active)
CCN(CCO)CCCOc1ccc2c(Nc3cc(CC(=O)Nc4cccc(F)c4)n[nH]3)ncnc2c1,0.703 ± 0.17,0.902 ± 0.23,0.893 ± 0.098,0.982 ± 0.03,1.25 ± 0.25,1.18 ± 0.12,0.951 (active)
COC(=O)C1=C(C)NC(=O)CC1c1c(F)cccc1Cl (stereo not drawn),0.986 ± 0.083,0.993 ± 0.087,0.975 ± 0.041,0.87 ± 0.032,1.03 ± 0.091,1.06 ± 0.14,0.995 (active)
COc1cccc(S(=O)(=O)NCc2sc(-c3ccccc3)nc2C)c1,1.26 ± 0.12,1.1 ± 0.086,0.901 ± 0.045,0.922 ± 0.059,1.11 ± 0.12,1.16 ± 0.28,0.942 (active)
O=C(Cc1ccccc1)NC(NC(=S)Nc1ccc(O)cc1)C(Cl)(Cl)Cl (stereo not drawn),0.88 ± 0.075,0.818 ± 0.098,1.06 ± 0.1,0.935 ± 0.032,1.29 ± 0.24,1.57 ± 0.33,1.02 (active)
Cl.NCc1ccc(S(N)(=O)=O)cc1,0.998 ± 0.097,0.965 ± 0.047,0.998 ± 0.078,0.964 ± 0.058,0.962 ± 0.038,0.928 ± 0.13,1 (active)
O=C(Nc1nc(CC(=O)N2CCc3ccccc3C2)cs1)c1ccc(Cl)cc1,1.05 ± 0.054,1.13 ± 0.09,0.845 ± 0.047,1.01 ± 0.056,1.16 ± 0.11,1.21 ± 0.15,1.01 (active)
Cc1ccccc1C(=O)Nc1nc(C(C)(C)C)cs1,0.519 ± 0.056,0.997 ± 0.047,1.12 ± 0.11,0.777 ± 0.047,1.23 ± 0.13,1.35 ± 0.13,1 (active)
Cc1cc2ncn(CC3CCN(C(=O)COc4ccc(F)cc4)CC3)c2cc1C.O=C(O)C(=O)O,0.724 ± 0.07,1.06 ± 0.1,0.931 ± 0.047,0.908 ± 0.064,0.916 ± 0.09,0.814 ± 0.26,1 (active)
CCOC(=O)CC(C)(O)P(=O)(OCC)OCC (stereo not drawn),1.01 ± 0.066,1.08 ± 0.068,0.955 ± 0.069,1.04 ± 0.035,1.44 ± 0.2,1.18 ± 0.12,1 (active)
Cc1ccc(C23CC4CC(CC(CN)(C4)C2)C3)cc1C.Cl,0.652 ± 0.44,0.309 ± 0.056,1.08 ± 0.35,0.11 ± 0.0065,0.32 ± 0.1,0.256 ± 0.11,0.51 (inactive)
COc1cc(O)c(C(=O)Nc2nc(C(=O)NCCN(C(C)C)C(C)C)cs2)cc1OC,1.25 ± 0.33,1.01 ± 0.073,1.13 ± 0.087,0.997 ± 0.038,0.907 ± 0.1,0.973 ± 0.18,0.994 (active)
Cc1sc2ncnc(Nc3ccc(F)cc3)c2c1C,0.813 ± 0.035,0.948 ± 0.11,1.22 ± 0.071,0.739 ± 0.034,0.935 ± 0.19,1.07 ± 0.27,0.981 (active)
Cc1cc(OC2CN(C(=O)Cn3nnc4ccccc43)C2)cc(=O)n1C1CC1,1.14 ± 0.08,1.05 ± 0.11,1.02 ± 0.044,0.97 ± 0.044,0.99 ± 0.07,0.973 ± 0.15,0.997 (active)
CCOC(=O)C1=C(C)NC(=Cc2ccccc2[N+](=O)[O-])C1=O,1.66 ± 0.13,0.864 ± 0.2,0.872 ± 0.13,0.275 ± 0.024,0.0881 ± 0.019,0.064 ± 0.016,0.755 (active)
CC1=NN(c2ccc(C(=O)O)cc2)C(=O)C1=Cc1ccc(-c2cc(C)c(C)cc2[N+](=O)[O-])o1,0.951 ± 0.057,0.969 ± 0.076,0.947 ± 0.073,1 ± 0.066,0.976 ± 0.07,0.92 ± 0.23,0.997 (active)
CC(C)c1cc(C(=O)N2Cc3ccc(CN4CCN(C)CC4)cc3C2)c(O)cc1O,0.0684 ± 0.0053,0.106 ± 0.0088,0.311 ± 0.052,0.509 ± 0.3,0.971 ± 0.37,0.991 ± 0.44,0.762 (active)
COc1c(Cl)cc(C(=O)Nc2cccc(NC(=O)c3ccco3)c2)cc1Cl,1.15 ± 0.098,1.01 ± 0.056,0.682 ± 0.043,0.858 ± 0.022,1.1 ± 0.11,0.956 ± 0.29,1.01 (active)
CN(Cc1cnc2nc(N)nc(N)c2n1)c1ccc(C(=O)N[C@@H](CCC(=O)O)C(=O)O)cc1,0.668 ± 0.16,0.862 ± 0.28,0.764 ± 0.045,0.612 ± 0.049,1.02 ± 0.35,0.993 ± 0.16,0.574 (inactive)
COC(c1ccccc1)(c1ccccc1)C(Oc1nc(C)cc(C)n1)C(=O)O (stereo not drawn) [Prestw-1497],0.986 ± 0.077,0.945 ± 0.07,0.936 ± 0.091,1.09 ± 0.052,1.31 ± 0.18,1.44 ± 0.32,1.05 (active)
CCN(CC)CCCC(C)Nc1c2ccc(Cl)cc2nc2ccc(OC)cc12 (stereo not drawn) [Prestw-318],0.0785 ± 0.011,0.167 ± 0.04,0.447 ± 0.051,0.0346 ± 0.0049,1.19 ± 0.22,0.939 ± 0.22,0.825 (active)
